Source: PubChem BioAssay (NCATS)
Results filed as inconclusive are left out. Entries that show only a call come without a potency. Active and inactive are the calls of the source. The call rests on the fitted dose curve; in most records, active means well fitted activation curve with a large enough effect; inconclusive means small, poorly fitted or top-dose-only effect; inactive means flat fitted curve, though single readings scatter.

Each compound was assayed against D(1A) dopamine receptor (Homo sapiens) (UniProt P21728) (assay: HTS Assay for Allosteric Agonists of the Human D1 Dopamine Receptor: Primary Screen for Agonists (AID 488981)). Conditions: Inducible HEK293 T-REx D1 cells, calcium-flux fluorescence, 180 s kinetic; series mostly up to 41.8 µM.
Sequence of D(1A) dopamine receptor (Homo sapiens) (P21728 whole entry, looked up): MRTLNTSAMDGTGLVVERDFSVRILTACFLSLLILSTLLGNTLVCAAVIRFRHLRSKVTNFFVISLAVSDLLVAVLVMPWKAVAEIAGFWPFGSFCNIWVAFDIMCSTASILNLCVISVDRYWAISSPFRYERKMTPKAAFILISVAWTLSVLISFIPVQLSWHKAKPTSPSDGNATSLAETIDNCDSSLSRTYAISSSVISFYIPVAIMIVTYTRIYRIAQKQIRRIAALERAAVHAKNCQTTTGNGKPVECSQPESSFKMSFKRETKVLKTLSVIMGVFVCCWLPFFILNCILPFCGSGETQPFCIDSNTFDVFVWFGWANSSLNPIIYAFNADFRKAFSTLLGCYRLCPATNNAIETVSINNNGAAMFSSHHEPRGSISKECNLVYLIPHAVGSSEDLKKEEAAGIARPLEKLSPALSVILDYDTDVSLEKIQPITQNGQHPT
Description: Dopamine receptors (DARs) are involved in the etiology and/or therapy of a number of neuropsychiatric and endocrine disorders. For instance, all receptor-based antiparkinsonian drugs work via stimulating the […] DAR subtype whereas all FDA-approved antipsychotic agents are antagonists of this receptor. […] There are three different types of allosteric modulators that we are seeking, two of which will stimulate or augment receptor signaling, allosteric agonists and potentiators, while the third, allosteric antagonists, will attenuate receptor signaling. The present primary screening assay measures compound agonism by tracking calcium flux in a […], inducible Hek293 Trex D1 cell line.
Freshly passaged cells are plated in 1536 well black, clear bottom plates at a density of 4000 cells/well in 3 ul of complete media containing 1x tetracycline inducer. After an overnight incubation at 30 C in 5% CO2, cells are loaded with 2 ul of the no wash Calcium Assay Kit (ABD Bioquest) and incubated at room temperature for 30 to 90 minutes. A 10 cycle (1 second/cycle) baseline measurement is taken and then the FDSS online 1536 pintool delivers 23 nl of compound library (as well as dopamine controls) to the plate. The plate is measured for kinetically at 1 cycle/sec for 180 seconds and is considered to be the agonist portion of the assay (eg, compounds which activate a positive calcium response during this portion are flagged as potential agonists). Following the 180 second read, 1 ul of an EC20 of dopamine is delivered by an onboard pipette head. Measurements are taken kinetically for an additional 180 seconds.
Potency means the concentration at half of the fitted maximal effect.

| Compound | Potency |
| --- | --- |
| C=CC(C)=C[C@@]1(C)SC(=O)C(C)=C1O | inactive |
| O=C(O)CC[C@@H](C(=O)O)N1C(=O)c2ccccc2C1=O | inactive |
| CO/N=C(\C(=O)N[C@@H]1C(=O)N2C(C(=O)O)=C(COC(C)=O)CS[C@H]12)c1csc(N)n1 | inactive |
| c1ccc(-c2ccccn2)nc1 | inactive |
| CN(C)c1nc2c(Br)c(Br)c(Br)c(Br)c2[nH]1 | inactive |
| NC(=O)C1=CN(C2OC(COP(=O)(O)OP(=O)(O)OC[C@H]3O[C@@H](n4cnc5c(N)ncnc54)[C@H](OP(=O)(O)O)[C@@H]3O)C(O)C2O)C=CC1 (stereo not given in full) | inactive |
| CCCCCCCCCCCCCCCCCC(=O)NCC(COP(=O)([O-])OCC[N+](C)(C)C)OCC (stereo not given) | 10 µM (active) |
| O=C(O)CNC(=O)C(CS)Cc1ccccc1 (stereo not given) | inactive |
| C=CC(N)CCC(=O)O (stereo not given) | inactive |
| O=C(Nc1ccccc1)c1cc([N+](=O)[O-])ccc1Cl | inactive |
| C=C[C@H]1CN2CC[C@@H]1C[C@@H]2[C@@H](O)c1ccnc2ccc(OC)cc12 | inactive |
| O=C(c1ccc(Cl)cc1)N1CCN(c2ccc([N+](=O)[O-])c3ncccc23)CC1 | inactive |
| NCCSSCCN | inactive |
| OCC1O[C@H]([S-])[C@H](O)[C@@H](O)[C@@H]1O.[Au+] (stereo not given in full) | inactive |
| Oc1cc(O)cc(/C=C/c2ccc(O)c(O)c2)c1 | inactive |
| CC(=O)N[C@H](C(=O)O)C(C)(C)SN=O | inactive |
| COc1ccc(NC(=O)/C=C/c2ccc(Cl)cc2)cc1 | inactive |
| Cc1nc2sccn2c(=O)c1CCN1CCC(=C(c2ccccc2)c2ccc(F)cc2)CC1 | inactive |
| Cc1ccc(O)c(N=Nc2ccccc2)n1 | inactive |
| Cc1ccc(C(=O)O[C@H](C(=O)O)[C@@H](OC(=O)c2ccc(C)cc2)C(=O)O)cc1 (tested in a mixture with another compound) | inactive |

| Compound | Potency |
| --- | --- |
| NC[C@H]1O[C@@H](n2cnc3c(N)ncnc32)[C@H](O)[C@@H]1O | inactive |
| CN(C)CCC(c1ccc(Cl)cc1)c1ccccn1 (stereo not given) | inactive |
| CC(C)Cc1ccc([C@H](C)C(=O)O)cc1 | inactive |
| CC(C)(C=O)Cc1cc(C(C)(C)C)c(O)c(C(C)(C)C)c1 | inactive |
| CN1CCc2ccccc2Cc2[nH]c3ccccc3c2CC1 | inactive |
| S=C(S)OC1CC2CC1C1CCCC21 (stereo not given) | inactive |
| C[C@@H](CN1CCC(Cc2ccccc2)CC1)[C@@H](O)c1ccc(O)cc1 | inactive |
| Nc1ncnc2c1ncn2[C@@H]1O[C@H](COP(=O)(O)CP(=O)(O)OP(=O)(O)O)[C@@H](O)[C@H]1O | inactive |
| CN1C2CC(OC(=O)[C@H](CO)c3ccccc3)CC1C1OC12 (stereo not given in full) | inactive |
| NCCCCCCCCCCN | inactive |
| NC(=S)c1ccc[n+]([C@@H]2O[C@@H](COP(=O)([O-])OP(=O)(O)OC[C@H]3O[C@@H](n4cnc5c(N)ncnc54)[C@H](OP(=O)(O)O)[C@@H]3O)C(O)C2O)c1 (stereo not given in full) | inactive |
| c1cnc2c(c1)ccc1cccnc12 | inactive |
| CCCCC/C=C\CC(O)/C=C/c1cccc(CC(O)CCCCO)n1 (stereo not given) | inactive |
| NO | inactive |
| O=[N+]([O-])c1ccc(CSc2ncnc3c2ncn3[C@@H]2O[C@H](CO)[C@@H](O)[C@H]2O)cc1 | inactive |
| CC(=O)/C=C1\C(=O)N(C)c2ccccc21 | inactive |
| CCCCCCCCCCCCCCCC(=O)NCC(COP(=O)([O-])OCC[N+](C)(C)C)OCC (stereo not given) | 12.6 µM (active) |
| CC(C)CC(NP(=O)(O)O[C@@H]1O[C@@H](C)[C@H](O)[C@@H](O)[C@H]1O)C(=O)NC(Cc1c[nH]c2ccccc12)C(=O)O (stereo not given in full) | inactive |
| CN(C)CCCO[C@@H]1[C@H]2OC(C)(C)O[C@H]2O[C@@H]1[C@H](O)CO | inactive |
| CC1(C)CCC=[N+]1[O-] | inactive |
